The values that follow come from PubChem BioAssay (NCATS).

Structures are written as SMILES. Unmarked numbers belong to inactive results. Inconclusive results are not listed. Entries that show only a call come without a potency. The source made the active and inactive calls. Unless noted, calls come from the whole dose curve; as a rule, active = well fitted curve in the direction sought with a large enough effect; inconclusive = small, poorly fitted or top-dose-only effect, or another doubt; inactive = no such curve, though single readings can be large; an effect the other way counts as inactive or inconclusive.

The nature of assay [1]: qHTS Assay for Identification of Small Molecule Agonists for Thrombopoietin (TPO) Signaling Pathway (AID 917). Put shortly: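 Luminescence from a Glycoprotein IIb promoter–driven luciferase reporter served as read-out in murine Ba/F3 cells carrying the human TPO receptor. Cells, deprived of IL-3 overnight, received compounds with 26 pM TPO and were incubated 24 hrs at 37 C.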

Assay [2] has as its target Muscarinic acetylcholine receptor M1 (Rattus norvegicus) (UniProt P08482). The assay can be described thus: qHTS Assay for Antagonists of Acetylcholine Muscarinic M1 Receptor: Kinetic Measurement of Intracellular Calcium Response (AID 943). Note: nearly all actives have a fitted effect of over 75% in size. Note: potency is the fitted concentration of half-maximal effect. The method in brief: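 CHO cells expressing rat M1 receptor, Fluo-4 loaded, preincubated 10 min with compound, then stimulated with EC80 carbachol (100 nM final). Kinetic calcium fluorescence over 4 min; response taken as peak over basal signal.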

Assay [3] concerns the target Pyruvate kinase PKM (Homo sapiens) (UniProt P14618). The assay can be described thus: qHTS Assay for Activators of Human Muscle Pyruvate Kinase (AID 954; active = well fitted curve in the direction sought with a large enough effect, not every such curve was filed as active). The method in brief: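 Enzyme was run at intermediate activity so both inhibitors and activators could be detected. ATP formed from ADP and PEP by 0.1 nM human PKM2 during a 1 h room-temperature incubation was quantified by coupled luciferase luminescence.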

The target in assay [4] is Pyruvate kinase (Leishmania mexicana) (UniProt Q27686). Briefly: qHTS Validation Assay for Inhibitors of Leishmania Mexicana Pyruvate Kinase (AID 945). Put shortly:
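The enzyme is a highly purified E451W mutant of LmPYK used at 0.2 nM. It converts 0.5 mM PEP and 0.1 mM ADP over 1 h at room temperature; product ATP is quantified by luciferase luminescence relative to DMSO controls.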
Background: Quantitative high-throughput screening tests each substance at several concentrations.

The nature of assay [5]: qHTS Assay for Identification of Small Molecule Agonists for Hypoxia Response Element Signaling Pathway (AID 914; active = well fitted activation curve with a large enough effect in the signal ratio, with a control signal flat, not every such curve was filed as active; the % refers to the signal ratio). Conditions: ME-180 (cervical carcinoma) HRE-bla reporter, beta-lactamase ratio, CoCl2, 17 h; activation: hits give high values. The method in brief:
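Cells were plated overnight, pin-dosed with compound in a titration series, co-stimulated with EC50 CoCl2 and incubated 17 hours at 37 degrees Celsius. CCF4 substrate was then loaded, and AC50 values came from the 460nm/530nm ratio.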

In assay [6] the target is Muscarinic acetylcholine receptor M1 (Rattus norvegicus) (UniProt P08482). Briefly: qHTS Assay for Antagonists of Acetylcholine Muscarinic M1 Receptor: Measurement of IP-One Response (AID 944). Note: nearly all actives have a fitted effect of over 75% in size. Put shortly: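 CHO cells stably expressing rat M1, pretreated 10 min with compound, then stimulated 30 min with carbachol at EC80 (200 nM) in LiCl-containing buffer pH 7.4; IP1 accumulation read by HTRF competition (665/620 nm).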
Chain of Muscarinic acetylcholine receptor M1 (Rattus norvegicus) (P08482 whole entry, looked up): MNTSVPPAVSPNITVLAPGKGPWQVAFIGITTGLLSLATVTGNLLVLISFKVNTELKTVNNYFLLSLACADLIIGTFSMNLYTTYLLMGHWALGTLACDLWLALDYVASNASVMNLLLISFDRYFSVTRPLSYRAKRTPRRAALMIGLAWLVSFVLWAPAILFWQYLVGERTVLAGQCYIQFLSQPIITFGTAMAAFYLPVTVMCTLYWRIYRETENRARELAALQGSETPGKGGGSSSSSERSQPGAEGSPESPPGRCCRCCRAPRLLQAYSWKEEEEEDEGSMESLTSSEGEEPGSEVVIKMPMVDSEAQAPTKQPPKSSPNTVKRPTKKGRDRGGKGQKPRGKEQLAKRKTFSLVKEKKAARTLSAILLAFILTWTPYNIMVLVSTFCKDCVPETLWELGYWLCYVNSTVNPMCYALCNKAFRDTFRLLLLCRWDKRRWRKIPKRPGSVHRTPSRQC

Assay [7] can be described thus: Confirmation and Secondary Assay for Modulators of Hemoglobin Beta Chain Splicing at IVS2 654 locus (AID 910).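 Note: HeLa cells stably carrying EGFP split by mutant beta-globin IVS2-654 intron; per-well total GFP intensity by laser scanning cytometry after 2-day treatment.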 The method in brief: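 Readout: per-well total peak green fluorescence (488 nm ex, 500–520 nm em) from objects 5–250 µm, reflecting correct splicing of an EGFP-654 reporter. Compounds were applied for 2 days at 37 °C to overnight-plated HeLa EGFP-654 cells; controls were DMSO and 500 nM IVS2-654 PNA.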

The nature of assay [8]: Confirmation and Secondary Assay for Modulators of Hemoglobin Beta Chain Splicing at IVS2 705 locus (AID 930).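 Note: HeLa cells stably expressing the EGFP-705 splicing reporter; GFP fluorescence per well restored by corrected splicing of the IVS2-705 intron in EGFP; series mostly up to about 46 µM.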 Put shortly: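 Splice-correction reporter: EGFP cDNA split by beta-globin intron 2 bearing the 705 mutation, stably in HeLa. Compound incubation 2 days, 37C; fluorescent objects 5-250 µm summed per well.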
Assay [9] is described as follows: qHTS Assay for Identification of Small Molecule Antagonists for Thrombopoietin (TPO) Signaling Pathway (AID 918). Note: potency is the fitted concentration of half-maximal effect; nearly all actives have a fitted effect of over 60% in size. Conditions: TPO-dependent cell signaling reporter, antagonist mode. Put shortly: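 Murine Ba/F3 cells expressing human TPO receptor and a Glycoprotein IIb promoter-luciferase reporter, IL-3-starved overnight, treated with compound plus TPO at EC50 (26 pM final). After 24 h at 37 C, luminescence read to detect inhibitors.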

Chain of Pyruvate kinase (Leishmania mexicana) (Q27686 2-499 E452W): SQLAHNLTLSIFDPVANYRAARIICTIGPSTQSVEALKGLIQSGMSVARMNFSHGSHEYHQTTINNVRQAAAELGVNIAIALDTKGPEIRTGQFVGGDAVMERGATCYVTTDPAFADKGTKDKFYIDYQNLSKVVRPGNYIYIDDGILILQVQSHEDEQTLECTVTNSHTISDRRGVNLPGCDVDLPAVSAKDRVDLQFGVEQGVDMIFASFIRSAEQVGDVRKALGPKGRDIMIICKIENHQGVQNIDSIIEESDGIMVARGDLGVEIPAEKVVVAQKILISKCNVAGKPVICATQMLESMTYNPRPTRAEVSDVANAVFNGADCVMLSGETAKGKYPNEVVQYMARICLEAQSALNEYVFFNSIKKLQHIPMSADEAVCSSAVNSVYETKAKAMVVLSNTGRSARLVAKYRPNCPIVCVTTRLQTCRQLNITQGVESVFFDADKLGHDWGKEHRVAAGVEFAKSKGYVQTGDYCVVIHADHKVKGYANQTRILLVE
Chain of Pyruvate kinase PKM (Homo sapiens) (P14618 whole entry, looked up): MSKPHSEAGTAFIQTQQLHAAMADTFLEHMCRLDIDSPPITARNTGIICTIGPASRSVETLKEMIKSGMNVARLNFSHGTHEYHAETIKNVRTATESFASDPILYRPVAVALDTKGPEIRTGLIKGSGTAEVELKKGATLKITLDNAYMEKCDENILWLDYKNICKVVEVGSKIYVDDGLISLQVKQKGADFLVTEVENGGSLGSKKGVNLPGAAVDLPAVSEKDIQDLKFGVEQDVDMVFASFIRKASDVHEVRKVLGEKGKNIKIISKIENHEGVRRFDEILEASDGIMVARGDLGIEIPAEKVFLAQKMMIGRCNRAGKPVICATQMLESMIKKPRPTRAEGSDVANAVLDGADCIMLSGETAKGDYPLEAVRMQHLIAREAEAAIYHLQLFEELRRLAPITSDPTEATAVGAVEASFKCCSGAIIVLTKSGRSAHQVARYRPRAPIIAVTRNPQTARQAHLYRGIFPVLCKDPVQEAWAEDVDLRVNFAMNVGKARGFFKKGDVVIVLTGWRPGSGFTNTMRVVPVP

`N#C/C(=C\c1ccc(O)c(O)c1)C(=O)NCCCNC(=O)/C(C#N)=C/c1ccc(O)c(O)c1`: the Potency entry in assay [1] and in [2] was “inactive” throughout. Moreover, the call in [3] was inactive.

In the case of `O=C(OCCN1CCOCC1)C1(c2ccccc2)CCCCC1`, the Potency result in [1] and in assay [4] was “inactive” each time. Besides, in assay [2], the Potency is 2 µM (active). Further, in assay [3], the compound was classed as inactive.

Regarding `Nc1ccc(N2C(=O)c3ccccc3C2=O)c(Cl)c1`, the activation in assay [5] was -21.1%. In addition, the Potency result in [1], in assay [6] and in assay [4] was “inactive” in each case. In addition, the compound was classed as inactive in assay [3].

For `CN1C2CCC1CC(OC(c1ccccc1)c1ccccc1)C2` (stereo unspecified), in assay [7], the Potency result is “inactive”. In addition, the outcome in assay [8] was inactive.

In the case of `N[C@@H](CS(=O)O)C(=O)O`, the Potency result in assay [1], in assay [2], in assay [6] and in assay [4] was “inactive” in each case. For the same compound, the result in assay [3] was inactive.

Take `Cc1cc2c(cc1Cl)N(C(=O)Nc1ccnc3ccccc13)CC2`: the Potency entry in [1], in assay [2], in [6] and in assay [4] was “inactive” throughout. Moreover, in assay [3], the call was inactive.

As for `O=C(O)Cc1c[nH]c2ccc(O)cc12`, the Potency result in assay [1], in assay [2], in assay [6] and in [4] was “inactive” throughout. The call in assay [3] was inactive.

As for `CC(N)=O`, the Potency result in [1], in assay [2], in [6] and in [4] was “inactive” each time. Further, in assay [3], the call was inactive.

On to `NC(N)=[N+]1CCc2ccccc2C1`, for which the Potency result in assay [1], in [2] and in [4] was “inactive” each time. Further, the compound was classed as inactive in assay [3].

Turning to `N[C@@H](Cc1c[nH]c2ccccc12)C(=O)O`, the Potency result in assay [1], in assay [2], in assay [6] and in [4] was “inactive” in each case. Moreover, the result in assay [3] was inactive.

Regarding `Nc1nc2[nH]c(=O)cnc2c(=O)[nH]1`, the Potency result in assay [1], in assay [2], in [6] and in assay [4] was “inactive” throughout. Besides, the compound was classed as inactive in [3].

As for `COc1ccc2c(c1)c(CC(=O)O)c(C)n2Cc1ccc(Cl)cc1`, the Potency entry in assay [1], in [2], in assay [6] and in assay [4] was “inactive” each time. Further, the outcome in assay [3] was inactive.

Take `COc1ccc2c(c1)c(CC(=O)O)c(C)n2C(=O)c1ccccc1`: the Potency entry in [1], in assay [2], in assay [6] and in assay [4] was “inactive” each time. Moreover, in [3], the call was inactive.

`O=c1onc2n1-c1cc(Br)ccc1OC2`: the Potency result in [1], in [2], in assay [6] and in assay [4] was “inactive” throughout. Further, the call in [3] was inactive.

In the case of `CCCCCCC/C=C\CCCCCCCCC(=O)O`, the activation in assay [5] is -14%. Further, the Potency entry in assay [1], in assay [2], in [6] and in assay [4] was “inactive” in each case. The call in assay [3] was inactive.

With `N[C@@H](Cc1ccc(O)c(I)c1)C(=O)O`, the Potency result in assay [1], in assay [2], in [6] and in assay [4] was “inactive” each time. In [3], the outcome was inactive.

For the compound `S=C(S)N1CCCC1`, the Potency result in assay [6] and in [4] was “inactive” throughout. Further, the compound was called inactive in assay [3].

Consider `Nc1ccc2c3c(cccc13)C(=O)NC2=O`, for which the Potency entry in assay [1] and in assay [4] was “inactive” each time. Further, in [3], the outcome was inactive.

`Nc1ncnc2c1ncn2C1CCCC1`: the Potency entry in assay [2], in [6] and in assay [4] was “inactive” each time. In addition, in assay [3], the call was inactive.

As for `Fc1ccc(CN(C2=NCCN2)c2c(Cl)cccc2Cl)cc1`, the Potency result in assay [1] and in assay [4] was “inactive” each time. For the same compound, in assay [3], the result was inactive.

In the case of `COc1ccccc1N1CCN(CCCCNC(=O)c2ccc3ccccc3c2)CC1`, in assay [4], the Potency result is “inactive”. For the same compound, the outcome in [3] was inactive.

On to `CCCc1c(OCCCOc2ccc(OCC(=O)O)cc2)ccc(C(C)=O)c1O`, for which the Potency entry in [1], in assay [6] and in assay [4] was “inactive” throughout. Also, in assay [3], the compound was called inactive.

With `CCCCOC(=O)NS(=O)(=O)c1sc(CC(C)C)cc1-c1ccc(Cn2c(CC)nc3c(C)cc(C)nc32)cc1`, the Potency entry in assay [6] and in assay [4] was “inactive” throughout. Moreover, the call in assay [3] was inactive.

Take `NC(N)=NC(N)=Nc1cccc(Cl)c1`: the Potency result in assay [6] and in [4] was “inactive” throughout. Besides, the compound was called inactive in assay [3].

Turning to `N=C(N)c1ccc(N)cc1`, the Potency result in assay [4] was “inactive”. Further, in [3], the call was inactive.

On to `COC(=O)[C@H](NC(=O)c1cc(-c2ccccc2)nc2ccccc12)c1ccccc1`, for which the Potency result in assay [1], in assay [6] and in assay [4] was “inactive” in each case. Further, in assay [3], the compound was classed as inactive.

For the compound `N=C(N)SCCc1cnc[nH]1`, the Potency in assay [9] is 0.794 µM (active). The Potency entry in assay [2], in assay [6] and in assay [4] was “inactive” in each case. The outcome in assay [3] was inactive.

Turning to `O=c1[nH]c2cc(Cl)ccc2c(O)c1-c1ccc(Oc2ccccc2)cc1`, the Potency entry in [1], in [6] and in assay [4] was “inactive” throughout. In addition, the compound was called inactive in assay [3].

For the compound `Nn1nnc2ccccc21`, the Potency result in assay [6] and in assay [4] was “inactive” throughout. Moreover, the outcome in assay [3] was inactive.

For `CN1CCN(c2nc3cc(C(F)(F)F)ccc3n3cccc23)CC1`, the Potency entry in assay [2], in assay [6] and in assay [4] was “inactive” each time. Besides, the outcome in [3] was inactive.

With `c1ccc2c(c1)CC(N1CCN(c3cccc4c3OCCO4)CC1)C2`, the Potency entry in assay [1] and in [4] was “inactive” each time. In addition, the result in assay [3] was inactive.

Turning to `CC(C)(C)c1cc(/C=C(\C#N)C(N)=S)cc(C(C)(C)C)c1O`, the Potency result in [4] was “inactive”. In assay [3], the compound was called inactive.

For `CCCOC(=O)c1c(-c2ccccc2)nc(CC)c(C(=O)SCC)c1CCC`, the Potency result in assay [1], in assay [6] and in [4] was “inactive” throughout. Also, the call in assay [3] was inactive.

As to `CC[C@@H]1Cc2cc(O)ccc2C2=C1c1ccc(O)cc1C[C@H]2CC`, the Potency in assay [2] is 12.6 µM (active). Also, in [4], the Potency entry is “inactive”. Further, the compound was called inactive in assay [3].

With `C[C@H](O)C(=O)C1=Nc2c(nc(N)[nH]c2=O)NC1`, the Potency result in assay [1], in [6] and in assay [4] was “inactive” throughout. Also, in assay [3], the result was inactive.

Take `COc1ccc(NC(=O)c2ccc(-c3ccc(-c4noc(C)n4)cc3C)cc2)cc1N1CCN(C)CC1`: the Potency in [9] was 10 µM (active). Also, in [4], the Potency entry was “inactive”. The call in assay [3] was inactive.

With `c1ccc(CN2CCC3(CCCc4ccccc43)CC2)cc1`, the Potency result in [1] and in assay [4] was “inactive” each time. For the same compound, the result in assay [3] was inactive.

With `O=c1ccc2c(OCCCCc3ccccc3)c3ccoc3cc2o1`, the Potency result in assay [1] and in assay [4] was “inactive” each time. The compound was classed as inactive in assay [3].
